# Legend:
# Test in all cases: DAPPL (digital affinity profiling via proximity ligation, sequencing); 10 mM Tris-HCl pH 7.5, 50 mM NaCl, 1 mM DTT, 4% glycerol, room temperature, 30 min; GST-TFs on glutathione beads, 16-mer random dsDNA library, 0.1% formaldehyde crosslink after washing; high values mean tight binding
# FLI1 = target: T1, FLI1 (Homo sapiens, UniProt Q01543 1-452); conditions: protein: recombinant; tags: N-terminal GST; dsDNA, one strand shown
# T1 sequence: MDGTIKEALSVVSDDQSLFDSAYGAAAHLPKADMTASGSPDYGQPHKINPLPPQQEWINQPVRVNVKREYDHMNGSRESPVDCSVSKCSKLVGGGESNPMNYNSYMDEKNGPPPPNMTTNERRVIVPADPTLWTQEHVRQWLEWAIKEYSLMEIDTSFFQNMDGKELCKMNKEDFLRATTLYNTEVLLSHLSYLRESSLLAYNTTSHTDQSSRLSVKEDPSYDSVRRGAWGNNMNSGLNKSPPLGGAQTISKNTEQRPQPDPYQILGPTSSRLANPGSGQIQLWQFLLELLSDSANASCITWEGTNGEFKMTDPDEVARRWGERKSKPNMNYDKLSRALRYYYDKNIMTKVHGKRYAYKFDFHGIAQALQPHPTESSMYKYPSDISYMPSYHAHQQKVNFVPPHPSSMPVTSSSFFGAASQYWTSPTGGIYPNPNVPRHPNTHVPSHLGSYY
# Procedure, shortened: (§1)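 Pools were built from human transcription factors expressed in yeast as GST fusions, captured on glutathione beads and DNA-barcoded, along with a tag-only sample. Incubation with 200 nmole of a 16-mer random double-stranded DNA library lasted 30 min at room temperature in Tris/NaCl/DTT/glycerol buffer, and was followed by washing, 0.1% formaldehyde crosslinking, proximity ligation, PCR amplification and Illumina NextSeq500 sequencing. Binding signal is the quotient of each hexamer's read frequency for a factor and its frequency for the tag-only sample.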
# ELK1 = target: T2, ELK1 (Homo sapiens, UniProt P19419 1-428); conditions: protein: recombinant; tags: N-terminal GST; dsDNA, one strand shown
# T2 sequence: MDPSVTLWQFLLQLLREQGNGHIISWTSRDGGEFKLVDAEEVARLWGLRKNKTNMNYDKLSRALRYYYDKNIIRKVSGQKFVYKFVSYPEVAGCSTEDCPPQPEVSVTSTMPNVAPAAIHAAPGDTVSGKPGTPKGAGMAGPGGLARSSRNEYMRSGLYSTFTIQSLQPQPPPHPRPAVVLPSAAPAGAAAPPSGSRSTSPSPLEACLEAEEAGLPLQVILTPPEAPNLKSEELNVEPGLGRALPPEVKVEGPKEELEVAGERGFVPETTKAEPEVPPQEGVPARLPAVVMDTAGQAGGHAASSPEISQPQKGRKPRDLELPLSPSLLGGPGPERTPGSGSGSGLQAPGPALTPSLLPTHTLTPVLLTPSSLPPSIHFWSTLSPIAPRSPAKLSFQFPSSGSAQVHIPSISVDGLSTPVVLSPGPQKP
# Procedure, shortened: as §1
# GABPA = target: T3, GABPA (Homo sapiens, UniProt Q06546 1-454); conditions: protein: recombinant; tags: N-terminal GST; dsDNA, one strand shown
# T3 sequence: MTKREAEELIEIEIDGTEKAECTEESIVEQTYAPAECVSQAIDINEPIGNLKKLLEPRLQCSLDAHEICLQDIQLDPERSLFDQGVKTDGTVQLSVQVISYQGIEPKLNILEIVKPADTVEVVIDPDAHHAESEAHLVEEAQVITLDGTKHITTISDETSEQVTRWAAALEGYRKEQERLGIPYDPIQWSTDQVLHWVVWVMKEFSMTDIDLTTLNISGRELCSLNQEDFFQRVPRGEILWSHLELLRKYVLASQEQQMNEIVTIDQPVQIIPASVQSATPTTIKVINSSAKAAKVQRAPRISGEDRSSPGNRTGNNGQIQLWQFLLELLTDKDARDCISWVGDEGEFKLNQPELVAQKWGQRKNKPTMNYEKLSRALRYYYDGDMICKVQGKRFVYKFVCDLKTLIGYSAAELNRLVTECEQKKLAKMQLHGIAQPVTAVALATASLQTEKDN
# Procedure, shortened: as §1
# ERG = target: T4, ERG (Homo sapiens, UniProt P11308 1-479); conditions: protein: recombinant; tags: N-terminal GST; dsDNA, one strand shown
# T4 sequence: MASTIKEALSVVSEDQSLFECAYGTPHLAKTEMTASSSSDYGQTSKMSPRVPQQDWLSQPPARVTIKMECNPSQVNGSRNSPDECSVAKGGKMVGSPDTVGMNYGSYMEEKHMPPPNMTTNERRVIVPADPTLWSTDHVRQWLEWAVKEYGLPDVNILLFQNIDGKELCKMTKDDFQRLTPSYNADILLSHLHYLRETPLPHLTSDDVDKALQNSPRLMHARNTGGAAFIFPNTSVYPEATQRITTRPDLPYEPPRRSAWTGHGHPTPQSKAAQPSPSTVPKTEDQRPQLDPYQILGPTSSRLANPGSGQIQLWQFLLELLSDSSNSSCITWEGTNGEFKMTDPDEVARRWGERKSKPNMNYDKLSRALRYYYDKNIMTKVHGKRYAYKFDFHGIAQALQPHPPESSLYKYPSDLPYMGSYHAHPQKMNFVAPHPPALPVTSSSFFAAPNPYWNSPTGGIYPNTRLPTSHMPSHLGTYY
# Procedure, shortened: as §1
# ELF1 = ELF1 (Homo sapiens, UniProt P32519 1-619); conditions: protein: recombinant; tags: N-terminal GST; dsDNA, one strand shown
# Procedure, shortened: as §1
# EHF = target: T5, EHF (Homo sapiens, UniProt Q9NZC4 1-300); conditions: protein: recombinant; tags: N-terminal GST; dsDNA, one strand shown
# T5 sequence: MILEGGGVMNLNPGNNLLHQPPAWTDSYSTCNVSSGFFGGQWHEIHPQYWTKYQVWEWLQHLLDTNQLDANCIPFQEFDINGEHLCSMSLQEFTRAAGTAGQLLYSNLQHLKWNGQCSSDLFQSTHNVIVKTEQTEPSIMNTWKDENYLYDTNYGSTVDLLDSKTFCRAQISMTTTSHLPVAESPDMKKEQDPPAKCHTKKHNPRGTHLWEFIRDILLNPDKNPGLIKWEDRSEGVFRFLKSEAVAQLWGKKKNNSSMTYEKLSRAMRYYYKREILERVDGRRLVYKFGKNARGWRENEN
# Procedure, shortened: as §1
# SPI1 = SPI1 (Homo sapiens, UniProt P17947 1-270); conditions: protein: recombinant; tags: N-terminal GST; dsDNA, one strand shown
# Procedure, shortened: as §1
# SPIB = SPIB (Homo sapiens, UniProt Q01892 1-262); conditions: protein: recombinant; tags: N-terminal GST; dsDNA, one strand shown
# Procedure, shortened: as §1
# ELK3 = target: T6, ELK3 (Homo sapiens, UniProt P41970 1-407); conditions: protein: recombinant; tags: N-terminal GST; dsDNA, one strand shown
# T6 sequence: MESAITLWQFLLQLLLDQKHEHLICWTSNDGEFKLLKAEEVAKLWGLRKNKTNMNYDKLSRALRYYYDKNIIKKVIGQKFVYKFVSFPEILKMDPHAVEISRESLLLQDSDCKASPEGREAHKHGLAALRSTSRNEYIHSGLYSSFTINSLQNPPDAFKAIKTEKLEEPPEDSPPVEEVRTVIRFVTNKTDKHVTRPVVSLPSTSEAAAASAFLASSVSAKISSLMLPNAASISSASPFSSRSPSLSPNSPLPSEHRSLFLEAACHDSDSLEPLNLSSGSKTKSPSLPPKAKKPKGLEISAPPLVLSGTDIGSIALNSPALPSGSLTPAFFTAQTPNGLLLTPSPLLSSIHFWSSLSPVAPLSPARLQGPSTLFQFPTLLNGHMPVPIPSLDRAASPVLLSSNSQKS
# Procedure, shortened: as §1
# FEV = target: T7, FEV (Homo sapiens, UniProt Q99581 1-238); conditions: protein: recombinant; tags: N-terminal GST; dsDNA, one strand shown
# T7 sequence: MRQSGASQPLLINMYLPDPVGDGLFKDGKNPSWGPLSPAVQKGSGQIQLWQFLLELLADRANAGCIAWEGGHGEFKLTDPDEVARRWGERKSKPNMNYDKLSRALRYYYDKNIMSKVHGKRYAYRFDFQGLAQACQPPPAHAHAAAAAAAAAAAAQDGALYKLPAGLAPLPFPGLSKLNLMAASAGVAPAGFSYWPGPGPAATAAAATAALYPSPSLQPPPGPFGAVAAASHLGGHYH
# Procedure, shortened: as §1
# ETV5 = ETV5 (Homo sapiens, UniProt P41161 1-510); conditions: protein: recombinant; tags: N-terminal GST; dsDNA, one strand shown
# Procedure, shortened: as §1
# HSF1 = HSF1 (Homo sapiens, UniProt Q00613 1-529); conditions: protein: recombinant; tags: N-terminal GST; chain copies: 3; dsDNA, one strand shown
# Procedure, shortened: as §1
# SPIC = target: T8, SPIC (Homo sapiens, UniProt Q8N5J4 1-248); conditions: protein: recombinant; tags: N-terminal GST; dsDNA, one strand shown
# T8 sequence: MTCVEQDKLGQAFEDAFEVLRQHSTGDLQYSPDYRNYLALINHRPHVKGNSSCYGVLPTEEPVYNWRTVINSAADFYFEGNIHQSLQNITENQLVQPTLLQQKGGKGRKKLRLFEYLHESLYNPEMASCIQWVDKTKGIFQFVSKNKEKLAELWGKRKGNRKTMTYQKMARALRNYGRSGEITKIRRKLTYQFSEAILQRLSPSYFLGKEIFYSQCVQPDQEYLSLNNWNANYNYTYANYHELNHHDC
# Procedure, shortened: as §1
# ELF4 = ELF4 (Homo sapiens, UniProt Q99607 1-663); conditions: protein: recombinant; tags: N-terminal GST; dsDNA, one strand shown
# Procedure, shortened: as §1
# ELK4 = target: T9, ELK4 (Homo sapiens, UniProt P28324-2 1-405); conditions: protein: recombinant; tags: N-terminal GST; dsDNA, one strand shown
# T9 sequence: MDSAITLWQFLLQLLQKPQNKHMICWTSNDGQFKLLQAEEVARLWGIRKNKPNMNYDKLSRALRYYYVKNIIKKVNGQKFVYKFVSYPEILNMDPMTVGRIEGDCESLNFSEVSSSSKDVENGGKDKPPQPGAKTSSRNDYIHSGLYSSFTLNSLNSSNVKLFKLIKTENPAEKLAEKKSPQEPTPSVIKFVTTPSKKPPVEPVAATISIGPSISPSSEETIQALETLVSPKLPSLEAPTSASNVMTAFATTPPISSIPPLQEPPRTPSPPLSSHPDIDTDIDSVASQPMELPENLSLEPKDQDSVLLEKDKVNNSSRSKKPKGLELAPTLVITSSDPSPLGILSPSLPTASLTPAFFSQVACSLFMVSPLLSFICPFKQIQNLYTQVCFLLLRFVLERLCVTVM
# Procedure, shortened: as §1
# ETV2 = target: T10, ETV2 (Homo sapiens, UniProt O00321 1-342); conditions: protein: recombinant; tags: N-terminal GST; dsDNA, one strand shown
# T10 sequence: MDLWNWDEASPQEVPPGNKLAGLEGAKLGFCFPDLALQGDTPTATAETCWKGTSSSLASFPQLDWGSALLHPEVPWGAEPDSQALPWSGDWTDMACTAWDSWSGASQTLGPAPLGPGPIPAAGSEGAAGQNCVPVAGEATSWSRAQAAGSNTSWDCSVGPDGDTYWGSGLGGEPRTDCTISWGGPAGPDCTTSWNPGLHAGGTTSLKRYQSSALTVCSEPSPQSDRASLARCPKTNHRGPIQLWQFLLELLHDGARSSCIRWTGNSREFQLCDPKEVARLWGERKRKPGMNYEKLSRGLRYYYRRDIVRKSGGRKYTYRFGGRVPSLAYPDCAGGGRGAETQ
# Procedure, shortened: as §1
# ELF3 = target: T11, ELF3 (Homo sapiens, UniProt P78545 1-371); conditions: protein: recombinant; tags: N-terminal GST; dsDNA, one strand shown
# T11 sequence: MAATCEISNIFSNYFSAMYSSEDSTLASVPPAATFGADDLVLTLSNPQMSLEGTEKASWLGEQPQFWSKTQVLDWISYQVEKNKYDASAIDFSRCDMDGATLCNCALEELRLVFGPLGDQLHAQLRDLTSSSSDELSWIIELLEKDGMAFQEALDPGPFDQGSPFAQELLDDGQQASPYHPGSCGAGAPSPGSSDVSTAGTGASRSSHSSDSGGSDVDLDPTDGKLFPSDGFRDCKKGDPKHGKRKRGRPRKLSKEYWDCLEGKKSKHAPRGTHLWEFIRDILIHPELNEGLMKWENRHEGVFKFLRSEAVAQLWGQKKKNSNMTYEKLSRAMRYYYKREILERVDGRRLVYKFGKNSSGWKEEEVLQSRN
# Procedure, shortened: as §1
# CRX = CRX (Homo sapiens, UniProt O43186 1-299); conditions: protein: recombinant; tags: N-terminal GST; dsDNA, one strand shown
# Procedure, shortened: as §1
# ETV1 = ETV1 (Homo sapiens, UniProt P50549 1-477); conditions: protein: recombinant; tags: N-terminal GST; dsDNA, one strand shown
# Procedure, shortened: as §1
# Sequence of HSF1 (Q00613 whole entry): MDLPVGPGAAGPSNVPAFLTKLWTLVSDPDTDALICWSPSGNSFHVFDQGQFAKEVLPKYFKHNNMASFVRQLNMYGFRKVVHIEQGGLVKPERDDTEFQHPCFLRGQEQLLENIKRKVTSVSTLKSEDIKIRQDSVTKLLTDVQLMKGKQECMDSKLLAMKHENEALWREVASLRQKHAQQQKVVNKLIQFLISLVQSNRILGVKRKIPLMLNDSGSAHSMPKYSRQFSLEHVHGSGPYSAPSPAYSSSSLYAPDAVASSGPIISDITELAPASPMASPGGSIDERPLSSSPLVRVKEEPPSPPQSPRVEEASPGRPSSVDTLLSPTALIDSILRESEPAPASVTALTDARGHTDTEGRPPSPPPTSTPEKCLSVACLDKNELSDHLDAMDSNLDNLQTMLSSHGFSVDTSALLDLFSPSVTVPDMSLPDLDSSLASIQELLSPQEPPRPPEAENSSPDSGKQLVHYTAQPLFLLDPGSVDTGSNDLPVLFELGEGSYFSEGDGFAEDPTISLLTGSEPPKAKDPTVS
# Sequence of ETV1 (P50549 whole entry): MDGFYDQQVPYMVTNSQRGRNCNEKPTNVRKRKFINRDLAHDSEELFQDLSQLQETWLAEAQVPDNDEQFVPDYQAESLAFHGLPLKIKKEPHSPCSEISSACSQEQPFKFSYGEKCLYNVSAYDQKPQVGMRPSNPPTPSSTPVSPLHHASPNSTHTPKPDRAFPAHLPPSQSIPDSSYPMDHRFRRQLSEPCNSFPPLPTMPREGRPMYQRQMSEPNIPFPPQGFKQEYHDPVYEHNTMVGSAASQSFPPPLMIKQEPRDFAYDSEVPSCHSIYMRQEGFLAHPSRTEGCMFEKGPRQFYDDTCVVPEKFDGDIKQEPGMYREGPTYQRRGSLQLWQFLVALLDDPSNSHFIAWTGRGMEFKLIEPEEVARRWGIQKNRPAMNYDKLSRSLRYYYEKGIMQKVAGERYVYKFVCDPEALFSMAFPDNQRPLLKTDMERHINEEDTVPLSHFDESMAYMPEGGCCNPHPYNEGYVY
# Sequence of ELF4 (Q99607 whole entry): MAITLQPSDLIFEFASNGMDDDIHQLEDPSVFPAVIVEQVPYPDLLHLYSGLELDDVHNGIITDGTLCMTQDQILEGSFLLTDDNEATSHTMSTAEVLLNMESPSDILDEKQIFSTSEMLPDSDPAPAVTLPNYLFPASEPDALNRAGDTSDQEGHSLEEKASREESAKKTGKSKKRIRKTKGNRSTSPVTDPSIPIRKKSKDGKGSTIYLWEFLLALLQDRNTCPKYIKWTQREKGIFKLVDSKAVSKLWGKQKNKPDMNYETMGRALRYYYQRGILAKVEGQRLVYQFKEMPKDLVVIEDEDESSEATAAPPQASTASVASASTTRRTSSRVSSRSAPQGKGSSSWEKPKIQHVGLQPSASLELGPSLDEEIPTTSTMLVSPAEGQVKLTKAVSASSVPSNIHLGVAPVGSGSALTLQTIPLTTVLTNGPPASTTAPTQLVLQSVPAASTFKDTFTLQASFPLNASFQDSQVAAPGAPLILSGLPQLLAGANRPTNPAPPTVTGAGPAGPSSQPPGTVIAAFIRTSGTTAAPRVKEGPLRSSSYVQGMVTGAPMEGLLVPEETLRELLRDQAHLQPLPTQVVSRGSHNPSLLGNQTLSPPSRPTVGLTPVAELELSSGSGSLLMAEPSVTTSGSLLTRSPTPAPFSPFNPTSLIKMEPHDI
# Sequence of CRX (O43186 whole entry): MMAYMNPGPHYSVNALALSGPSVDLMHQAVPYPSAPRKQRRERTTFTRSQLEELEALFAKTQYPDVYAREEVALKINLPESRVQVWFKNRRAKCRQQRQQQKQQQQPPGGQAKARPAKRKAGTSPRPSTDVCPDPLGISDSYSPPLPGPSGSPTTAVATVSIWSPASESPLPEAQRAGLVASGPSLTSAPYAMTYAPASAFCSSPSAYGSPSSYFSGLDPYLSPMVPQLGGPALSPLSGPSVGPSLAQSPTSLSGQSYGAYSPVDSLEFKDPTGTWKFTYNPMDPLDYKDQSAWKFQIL
# Sequence of SPIB (Q01892 whole entry): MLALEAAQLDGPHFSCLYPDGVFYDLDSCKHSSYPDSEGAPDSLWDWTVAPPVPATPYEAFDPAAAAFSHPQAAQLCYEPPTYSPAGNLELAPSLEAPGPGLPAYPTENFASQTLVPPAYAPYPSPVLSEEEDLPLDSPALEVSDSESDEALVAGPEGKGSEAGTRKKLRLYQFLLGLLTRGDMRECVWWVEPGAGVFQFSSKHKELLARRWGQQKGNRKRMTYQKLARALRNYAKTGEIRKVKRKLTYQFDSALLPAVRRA
# Sequence of ETV5 (P41161 whole entry): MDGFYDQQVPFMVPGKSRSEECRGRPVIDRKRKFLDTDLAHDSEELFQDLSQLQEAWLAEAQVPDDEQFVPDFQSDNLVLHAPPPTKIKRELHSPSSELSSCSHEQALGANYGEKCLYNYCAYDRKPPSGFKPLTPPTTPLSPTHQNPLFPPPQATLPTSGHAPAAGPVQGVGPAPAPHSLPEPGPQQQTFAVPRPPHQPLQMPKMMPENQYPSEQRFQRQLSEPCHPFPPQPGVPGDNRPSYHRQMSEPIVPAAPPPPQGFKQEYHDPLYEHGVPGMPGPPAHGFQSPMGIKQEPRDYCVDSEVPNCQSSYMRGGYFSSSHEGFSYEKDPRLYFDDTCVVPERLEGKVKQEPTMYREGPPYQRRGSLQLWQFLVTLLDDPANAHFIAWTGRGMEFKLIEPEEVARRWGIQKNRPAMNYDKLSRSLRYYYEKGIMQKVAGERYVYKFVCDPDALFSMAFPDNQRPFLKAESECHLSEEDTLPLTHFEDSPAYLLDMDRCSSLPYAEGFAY
# Sequence of ELF1 (P32519 whole entry): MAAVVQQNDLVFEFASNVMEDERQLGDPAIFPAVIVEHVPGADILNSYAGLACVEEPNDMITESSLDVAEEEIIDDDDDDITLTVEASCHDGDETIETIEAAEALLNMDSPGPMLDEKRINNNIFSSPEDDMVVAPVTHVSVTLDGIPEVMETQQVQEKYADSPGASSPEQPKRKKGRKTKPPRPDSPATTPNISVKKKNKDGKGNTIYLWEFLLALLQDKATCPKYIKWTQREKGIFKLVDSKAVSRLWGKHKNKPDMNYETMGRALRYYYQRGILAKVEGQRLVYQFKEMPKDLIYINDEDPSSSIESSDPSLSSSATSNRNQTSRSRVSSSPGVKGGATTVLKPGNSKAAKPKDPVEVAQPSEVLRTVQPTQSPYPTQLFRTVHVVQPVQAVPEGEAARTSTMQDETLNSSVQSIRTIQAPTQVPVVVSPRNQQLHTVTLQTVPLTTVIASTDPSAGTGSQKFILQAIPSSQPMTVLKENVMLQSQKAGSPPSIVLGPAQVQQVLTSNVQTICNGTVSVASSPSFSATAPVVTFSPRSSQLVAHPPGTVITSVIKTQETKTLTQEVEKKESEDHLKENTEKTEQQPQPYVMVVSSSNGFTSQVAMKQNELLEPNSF
sequence,measurement,setting,value
CGACCT,binding signal,FLI1,"1.44 fold enrichment (6-mer frequency, TF over GST control)"
same,binding signal,ELK1,"1.44 fold enrichment (6-mer frequency, TF over GST control)"
same,binding signal,GABPA,"1.54 fold enrichment (6-mer frequency, TF over GST control)"
same,binding signal,ERG,"1.46 fold enrichment (6-mer frequency, TF over GST control)"
same,binding signal,ELF1,"1.6 fold enrichment (6-mer frequency, TF over GST control)"
same,binding signal,EHF,"1.39 fold enrichment (6-mer frequency, TF over GST control)"
same,binding signal,SPI1,"1.4 fold enrichment (6-mer frequency, TF over GST control)"
same,binding signal,SPIB,"1.63 fold enrichment (6-mer frequency, TF over GST control)"
same,binding signal,ELK3,"1.7 fold enrichment (6-mer frequency, TF over GST control)"
same,binding signal,FEV,"1.59 fold enrichment (6-mer frequency, TF over GST control)"
same,binding signal,ETV5,"1.61 fold enrichment (6-mer frequency, TF over GST control)"
same,binding signal,HSF1,"1.35 fold enrichment (6-mer frequency, TF over GST control)"
same,binding signal,SPIC,"1.41 fold enrichment (6-mer frequency, TF over GST control)"
same,binding signal,ELF4,"1.61 fold enrichment (6-mer frequency, TF over GST control)"
same,binding signal,ELK4,"1.56 fold enrichment (6-mer frequency, TF over GST control)"
same,binding signal,ETV2,"1.73 fold enrichment (6-mer frequency, TF over GST control)"
same,binding signal,ELF3,"1.45 fold enrichment (6-mer frequency, TF over GST control)"
same,binding signal,CRX,"1.21 fold enrichment (6-mer frequency, TF over GST control)"
same,binding signal,ETV1,"1.55 fold enrichment (6-mer frequency, TF over GST control)"

# From article PMC7862700, “An all-to-all approach to the identification of sequence-specific readers for epigenetic DNA modifications on cytosine”
